Experimental data from PubChem BioAssay (NCI).
The panel holds about 83,000 compounds, 20% with a hit somewhere; the sample as a whole holds those more often.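 How to read the values: 0–100, growth inhibition (40 = 60% inhibited); 0, no net growth; -100 to 0, cell death (-40 = 40% of starting cells died; -100 = all dead).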 Unmarked numbers belong to inactive results. Active and inactive are the calls of the source. Rule for the calls: active = growth percent below 10; inactive = the rest.

How the values were obtained:
Assay in all cases: NCI-60 one-dose screen, 48 h (100 = growth as untreated, 0 = no growth, -100 = all killed)
Conditions in all cases: 10 µM unless noted
[1] = tested on: DU-145 prostate
[2] = tested on: K-562 leukemia
[3] = tested on: MALME-3M melanoma
[4] = tested on: MDA-MB-231 breast
[5] = tested on: RXF 393 renal
[6] = tested on: SF-268 CNS
[7] = tested on: SF-539 CNS
[8] = tested on: UACC-257 melanoma
[9] = tested on: M14 melanoma
[10] = tested on: HT29 colon
[11] = tested on: SNB-75 CNS
[12] = tested on: SNB-19 CNS
[13] = tested on: U251 CNS
[14] = tested on: PC-3 prostate
[15] = tested on: SK-MEL-5 melanoma
[16] = tested on: LOX IMVI melanoma
[17] = tested on: SK-MEL-28 melanoma
[18] = tested on: SF-295 CNS
[19] = tested on: HCT-15 colon
[20] = tested on: UACC-62 melanoma

| Structure (SMILES) | growth [1] | growth [2] | growth [3] | growth [4] | growth [5] | growth [6] | growth [7] | growth [8] | growth [9] | growth [10] | growth [11] | growth [12] | growth [13] | growth [14] | growth [15] | growth [16] | growth [17] | growth [18] | growth [19] | growth [20] |
| --- | --- | --- | --- | --- | --- | --- | --- | --- | --- | --- | --- | --- | --- | --- | --- | --- | --- | --- | --- | --- |
| CC(=O)Nc1ccc(Sc2ccc([N+](=O)[O-])o2)cc1 | 34.7% | 17.6% | -16.5% (active) | 58.6% | -57.1% (active) | 54.5% | 15.3% | -43.4% (active) | 12.3% | 26.4% | 58.3% | 118% | 31.9% | 58.9% | 59.5% | 5.12% (active) | -8.34% (active) |  |  |  |
| CC(C)(C)[Si](C)(C)OC1[C@@H](O[Si](C)(C)C(C)(C)C)[C@@H](CNC(=O)NC(=O)C(F)(F)F)O[C@H]1n1cnc2c(NC(=O)Nc3ccccc3)ncnc21 (some centres undefined) | -81.2% (active) | -40.8% (active) | 74.8% | 82.7% | 104% | -29% (active) | 92.5% |  | 71.6% | 21.3% | 72.8% |  | 78.6% | -35.5% (active) |  | 56.2% | 97.9% | 69.5% | 69.7% | 84.3% |
| CN([N-]C(=O)CC(=O)[N-]N(C)C(=S)c1ccccc1)C(=S)c1ccccc1.[Cu+2] | -74.1% (active) | -29.7% (active) | -90.3% (active) | -89.5% (active) | -91.8% (active) | -67.3% (active) | -69.3% (active) | -92.9% (active) | -58.2% (active) | -77.8% (active) | -96.8% (active) | -96.1% (active) | -99% (active) | -53% (active) | -94.6% (active) | -93.1% (active) | -94.7% (active) |  | 2.52% (active) | -92.4% (active) |
| O=c1[nH]c(-c2ccccn2)nc2sc3c(c12)CCCCCC3 | 48.8% | 20.4% | 61.9% | 49.3% | 50.7% | 40.6% | 61.7% |  | 46.1% | 49% | 64.8% |  | 22.5% | 41.1% |  | 29.7% | 40.1% | -6% (active) | 27.9% | 45.6% |
| FC(F)(F)c1cc(CNc2ncc(Br)c(Cl)n2)cc(C(F)(F)F)c1 | 107% | 89.1% | 75.8% | 121% | 86% | 102% | 97% | 96.4% | 98.1% | 106% | 95.4% | 112% |  | 92.2% | 97.3% | 90.5% | 102% |  | 97.7% | 103% |
| C=CC(=O)N1CC2(CCC(n3nc(-c4ccc(Oc5ccccc5)cc4)c4c(N)ncnc43)CC2)C1 | -52.3% (active) | 3.48% (active) | -70.7% (active) | -31% (active) | -94.9% (active) | -81.1% (active) | -94.4% (active) |  | -79.7% (active) | -60.3% (active) | -69.5% (active) | -0.912% (active) | -73.8% (active) |  |  | -65% (active) | -67.9% (active) | -13.9% (active) | -60.5% (active) | -90.7% (active) |
| COc1cc2nc(SCc3cc(OC)c(OC)c(OC)c3)n(-c3ccccc3OC)c(=O)c2cc1OC | 81.8% | 27.3% | 63% | 77.5% | 78.1% | 69.9% | 89.9% |  | 77.1% | 66.6% | 62.8% |  | 86.8% | 61.1% |  | 77.3% | 78.9% | 73.8% | 75.4% | 72.5% |
| COCCOC1=C(Cl)C(=O)c2ccccc2C1=O | 38.7% | 8.89% (active) | 96.4% | 34.8% | 18.7% | 24.1% | -10.4% (active) | -17.3% (active) | 40.1% | 99% | 8.63% (active) | 88.4% | 8.18% (active) | 18.7% | -7.27% (active) | 22.1% | 13.7% |  | 13% |  |
| O=C(Nc1nc2ccccc2[nH]1)C(=O)Nc1nc2ccccc2[nH]1 | 114% | 94.1% | 91.4% | 91% | 102% | 102% | 95.8% | 101% | 98.8% | 107% | 93.4% |  | 96.5% | 85.7% | 99.2% | 93.5% | 107% |  | 86.2% | 97.5% |
| Cc1cc(=O)[nH]n1-c1cc(Cl)ccc1N | 132% | 99.4% | 108% | 124% | 107% | 116% | 102% | 89.8% | 99.8% | 102% | 88.4% | 112% | 108% | 106% | 112% | 94.7% | 115% |  | 92.4% |  |
| COC(=O)[C@@H]1CCCN1C(=O)[C@@H]1CCCN1C(=O)[C@@H](Cc1c[nH]c2ccccc12)NC(=S)Nc1cc(C(F)(F)F)cc(C(F)(F)F)c1 | 80.5% | 15.4% | 60.4% | 53.2% | 47.5% | 58% | 89.4% | 72.3% | 61.1% |  | 32.7% | 69.3% |  | 43.4% |  | 23.3% | 33.7% |  | 74.6% | 58.1% |
| Cc1ccc2nc(NC(=O)CSC(=S)N3CCN(C)CC3)sc2c1 | 122% | 106% | 108% | 110% | 105% | 112% | 100% | 89.8% | 107% | 106% | 90.8% | 108% | 108% | 95.6% | 107% | -72.3% (active) | 116% |  | 102% |  |
| COc1ccccc1-n1c(SCc2cc(OC)c(OC)c(OC)c2)nc2ccc(Cl)cc2c1=O | 30.1% | 12.7% | 33% | 55.7% | 61.5% | 41.6% | 64.6% |  | 15.9% | 7.69% (active) | -4.26% (active) |  | 25.6% |  | 27.7% | 33.2% | 49.4% | 31.9% | 27.8% | 34.3% |
| COc1ccc(-c2nc3sc(C)nn3c2-c2nc3cc(C)c(C)cc3[nH]2)cc1 | 101% | 97.2% | 88.3% | 99.6% | 99.5% | 101% | 95% | 100% | 103% | 99.2% | 87.1% | 110% | 103% | 86% | 93% | 94.8% | 96% |  | 80.6% | 88.5% |
| FC(F)(F)c1ccc2c(c1)n1cnnc1c1nncn21 | 118% | 100% | 106% | 104% | 104% | 117% | 114% |  | 114% | 107% | 103% | 107% |  | 98.3% | 98.7% | 108% | 115% | 89.2% | 111% | 110% |
| CC(=O)Nc1ccccc1-c1n[nH]c(=O)[nH]c1=O | 107% | 107% | 89.6% | 104% | 96.6% | 105% | 91.3% |  | 92% | 90.7% | 90.3% |  | 101% | 99.4% |  | 97.8% | 104% | 98.1% | 102% | 103% |
| C=C[C@H]1C[C@@H]2C[C@@H]3[C@H]4C/C=C\C(=O)NCCCC5NC(=O)C(=C(O)/C=C/[C@@H]4CC(=O)[C@H]3[C@@H]2[C@H]1C)C5=O (some centres undefined) | -95.7% (active) | -58.1% (active) | -72% (active) | -75.6% (active) | -85.6% (active) | -88.6% (active) | -81.1% (active) | -89.1% (active) |  |  | -85.4% (active) | -74% (active) | -96.4% (active) | -82.5% (active) | -95.3% (active) | -47.2% (active) | -78% (active) | 9.25% (active) | -76.2% (active) | -75.8% (active) |
